Results reported in PubChem BioAssay AID2284134 (EPA ToxCast).
The source made the active and inactive calls. The calls were made as follows: active = hit-call score of the fitted dose curve at least 0.9, where 1 is the maximum; inactive = score below 0.9.

target: human PKD2 (PRKD2) CAMK Kinase, PRKD2 (gene 25865) (UniProt Q9BZL6); test: ERF_KP_ENZ_hPKD2: Eurofins (ERF) Enzymatic Radiometric [10 uM ATP] KinaseProfiler LeadHunter Assay for human PKD2 (PRKD2) CAMK Kinase
Protocol: ERF_KP_ENZ_hPKD2 is a biochemical, single-readout assay that uses extracted gene-proteins in a cell-free assay. Measurements were taken 0.66 hour after chemical dosing in a 96-well plate. See PKD2 Human Protein Ser/Thr Kinase Enzymatic Radiometric Assay [10 uM ATP], KinaseProfiler.ERF_KP_ENZ_hPKD2 is an assay component calculated from the ERF_KP_ENZ_hPKD2 assay. It is designed to measure enzyme activity using a type of enzyme reporter as detected by scintillation counting with radiometry technology.Data from the assay component ERF_KP_ENZ_hPKD2 was analyzed at the assay endpoint, ERF_KP_ENZ_hPKD2, in the positive analysis fitting direction relative to DMSO as the negative control and baseline of activity. Using a type of enzyme reporter, loss-of-signal activity can be used to understand changes in enzymatic activity as they relate to gene PRKD2. To generalize the intended target to other relatable targets, this assay endpoint is annotated to the kinase intended target family, where the subfamily is serine/threonine kinase.
PKD2 (h) is incubated with 20 mM HEPES pH 7.4, 0.03% Triton X-100, 30 uM […], 10 mM MgAcetate and [gamma-33P]-ATP (specific activity and concentration as required). The reaction is initiated by the addition of the Mg/ATP mix. After incubation for 40 minutes at room temperature, the reaction is stopped by the addition of phosphoric acid to a concentration of 0.5%. […]

human PKD2 (PRKD2) CAMK Kinase, PRKD2 (gene 25865), sequence (Q9BZL6 whole entry, looked up): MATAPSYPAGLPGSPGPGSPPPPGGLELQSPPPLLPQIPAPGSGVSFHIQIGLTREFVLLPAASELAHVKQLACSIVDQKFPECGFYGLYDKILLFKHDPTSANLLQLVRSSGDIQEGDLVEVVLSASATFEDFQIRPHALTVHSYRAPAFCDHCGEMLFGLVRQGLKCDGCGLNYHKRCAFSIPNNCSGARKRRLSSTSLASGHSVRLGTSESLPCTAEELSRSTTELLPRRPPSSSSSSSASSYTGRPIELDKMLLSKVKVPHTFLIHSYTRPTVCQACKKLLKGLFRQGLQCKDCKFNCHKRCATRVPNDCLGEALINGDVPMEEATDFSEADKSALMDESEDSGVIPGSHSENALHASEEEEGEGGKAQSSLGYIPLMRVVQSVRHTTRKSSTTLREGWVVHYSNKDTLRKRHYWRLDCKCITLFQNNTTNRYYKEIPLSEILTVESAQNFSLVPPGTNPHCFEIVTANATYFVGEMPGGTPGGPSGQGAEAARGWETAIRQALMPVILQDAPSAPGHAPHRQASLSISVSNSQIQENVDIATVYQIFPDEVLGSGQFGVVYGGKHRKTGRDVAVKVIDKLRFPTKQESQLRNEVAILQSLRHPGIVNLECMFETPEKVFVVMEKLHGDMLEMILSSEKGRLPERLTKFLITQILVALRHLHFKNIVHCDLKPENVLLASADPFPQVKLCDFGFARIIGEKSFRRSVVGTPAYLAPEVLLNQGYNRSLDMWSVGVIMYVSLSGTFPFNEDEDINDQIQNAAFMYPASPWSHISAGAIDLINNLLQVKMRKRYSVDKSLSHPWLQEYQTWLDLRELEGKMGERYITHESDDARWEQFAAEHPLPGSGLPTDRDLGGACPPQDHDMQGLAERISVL

How did the AC50 turn out when `O=C(/C=C/c1ccc(O)cc1)CC(=O)/C=C/c1ccc(O)cc1` was run?
The AC50 was 300 pM (active).
